Bioassay records: PubChem BioAssay, National Center for Advancing Translational Sciences (NCATS)
HPGD inh = HPGD (human) dehydrogenase inhibition. AID 894. Potency, µM, for inactives: top-dose activity change, negative = inhibition, hits mostly inhibitors. P15428. purified HPGD, NADH fluorescence kinetic, PGE2 substrate. actives 4.3% (n = 150,000); further: potency means the concentration at half of the fitted maximal effect
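NADH formation kinetics: reaction with 30 uM PGE2 and 1 mM NAD+ (final), 20 nM enzyme, Tris-HCl pH 8 with Tween 20, after 15 min compound preincubation at room temperature. Fluorescence change, last versus first of five reads.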
LMNA splice mod = changes lamin A minigene splicing in HeLa cells; AID 1487; actives 0.01% (n = 200,000); Potency, µM (top dose mostly 46.1 µM), for the others: at the highest dose ratio change, negative = inhibition, hits mostly inhibitors; HeLa LMNA splicing GFP/RFP minigene ratio, 48 h; active means well fitted inhibition curve with a large enough effect in the signal ratio, with a control signal flat, not every such curve was filed as active; inconclusive means small, poorly fitted or top-dose-only effect, or effect the other way, or a change in a side signal; the % refers to the signal ratio; further: potency means the concentration at half of the fitted maximal effect
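Read-out is the ratio of GFP to DsRed2 object intensity, acquired by 488 nm laser-scanning cytometry on HeLa lamin A-EGFP minigene reporter cells. Compound incubation 48 hrs at 37 °C in Opti-MEM with 2% FBS; DMSO 0.5% final.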
PNC assembly inh = inhibitors of perinucleolar compartment assembly. PC3M PTB-GFP, PNC prevalence imaging, 16 h; active compounds read low. activity change (PNC), negative = inhibition, % at 10 µM. actives 3.1% (n = 140,000). AID 2417;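 active means readout at or below -70, meaning at least 70% loss of cells showing the perinucleolar compartment, a nuclear body marking cancer cells; inconclusive means readout between -30 and a set limit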;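 further: plate controls were DMSO wells for no effect and camptothecin positive control wells for full effect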
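PC3M cells stably expressing PTB-GFP, 750–1000 cells/well, treated 16 h at 37 °C with compound (23 nl of library stock), in duplicate. After paraformaldehyde fixation and Hoechst stain, imaged at 20x; PNC prevalence scored by image analysis.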
ALDH1A1 block = blocks purified human ALDH1A1 activity; P00352; Purified ALDH1A1, NADH fluorescence, propionaldehyde substrate; Potency, µM (doses to about 75.3 µM), without a hit: top-dose activity, negative = inhibition, usual class: inhibitors; actives 7.3% (n = 220,000); AID 1030;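 further: potency means the concentration at half of the fitted maximal effect; plate controls were no enzyme wells and a reference inhibitor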
12-hLO inh = 12-hLO (ALOX12) enzyme inhibition; P18054; purified 12-hLO, xylenol orange hydroperoxide absorbance; Potency, µM (series often up to 57.1 µM), without a hit: at the top dose activity change, negative = inhibition, actives largely listed as inhibitors; actives 0.12% (n = 150,000); AID 1452; active means well fitted inhibition curve with a large enough effect; inconclusive means small, poorly fitted or top-dose-only effect; further: potency means the concentration at half of the fitted maximal effect; nearly all actives have a fitted effect of over 55% in size
Target sequence (P18054 whole entry, looked up): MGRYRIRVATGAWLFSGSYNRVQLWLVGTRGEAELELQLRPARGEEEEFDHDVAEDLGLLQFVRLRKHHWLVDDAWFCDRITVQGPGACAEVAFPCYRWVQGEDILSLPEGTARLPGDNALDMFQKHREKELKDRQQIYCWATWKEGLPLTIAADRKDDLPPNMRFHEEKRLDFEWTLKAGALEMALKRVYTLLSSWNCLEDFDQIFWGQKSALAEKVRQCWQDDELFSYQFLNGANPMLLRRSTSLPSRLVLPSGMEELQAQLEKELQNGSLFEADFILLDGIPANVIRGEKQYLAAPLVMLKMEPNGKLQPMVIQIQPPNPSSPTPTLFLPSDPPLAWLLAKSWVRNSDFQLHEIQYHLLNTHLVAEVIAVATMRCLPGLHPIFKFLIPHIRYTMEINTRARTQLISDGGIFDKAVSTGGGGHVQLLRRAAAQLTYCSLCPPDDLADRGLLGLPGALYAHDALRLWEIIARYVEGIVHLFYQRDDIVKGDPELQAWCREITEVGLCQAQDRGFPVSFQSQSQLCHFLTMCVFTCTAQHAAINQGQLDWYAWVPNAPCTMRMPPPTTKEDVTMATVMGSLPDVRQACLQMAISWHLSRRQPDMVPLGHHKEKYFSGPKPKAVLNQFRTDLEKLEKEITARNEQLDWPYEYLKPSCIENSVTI
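Xylenol orange chromogenic assay: hydroperoxide from 12hLO oxidises Fe(II), giving red-shifted Fe(III)-XO absorbance. Conditions: 150 nM enzyme, 40 uM arachidonic acid, 25 mM Hepes pH 7.0, 0.01% Triton X-100, 30 min, room temperature.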
* = called active by the depositor; ! = not confirmed by another sample; [ ] = dose if it differs, or a comment. A selection: hits, their analogues and other compounds. The true share with any hit is near 10%. Unless noted, the call rests on the fitted dose curve; in most records, active means well fitted inhibition curve with a large enough effect (not every such curve was filed as active); inconclusive means small, poorly fitted or top-dose-only effect, or another doubt; inactive means no such curve, though single readings can be large or run the other way. Unless noted, on the % scale 0 is the no-effect control and ±100 the full control effect.

`COCCNC(=O)c1ccc(CN2CCc3ccccc3C2)cc1` gave HPGD inh 14.1µM*, LMNA splice mod inconclusive, PNC assembly inh 45.2, ALDH1A1 block 8.3% and 12-hLO inh -4.7%.
`CC(C)C(=O)NC(=S)Nc1ccc(S(=O)(=O)NC(C)(C)C)cc1` gave HPGD inh inconclusive, LMNA splice mod -9.1%, PNC assembly inh -107.4*, ALDH1A1 block inconclusive and 12-hLO inh -7.6%.
CCCn1c(=S)[nH]c2cc(C(=O)NCC3CCCO3)ccc2c1=O (centres undefined) was read as HPGD inh -15.6%, LMNA splice mod inconclusive, PNC assembly inh 58.1, ALDH1A1 block 4.1% and 12-hLO inh 1.0%.
`Cc1ccc(CNC(=O)CN2CCCC(C)C2)cc1` (centres undefined) gave HPGD inh 14.1µM*, LMNA splice mod 8.5%, PNC assembly inh 4.5, ALDH1A1 block -1.5% and 12-hLO inh 10.4%.
`Cc1ccc(S(=O)(=O)N(C)Cc2ccc(-c3nnc4n3CCC4)cc2)cc1` gave HPGD inh 4.47µM*, LMNA splice mod 6.2%, PNC assembly inh 2.8, ALDH1A1 block -8.8% and 12-hLO inh -6.5%.
O=C(Nc1ccccc1F)NC1CCN(Cc2nnnn2Cc2ccc(F)cc2)CC1 was read as HPGD inh -9.4%, LMNA splice mod -1.8%, PNC assembly inh 29.5, ALDH1A1 block -4.2% and 12-hLO inh -4.9%.
Cc1ccc2c(c1)-c1onc(C(=O)N(C)c3cccc(C(F)(F)F)c3)c1CO2 was read as LMNA splice mod -14.3%[46 µM].
For Cc1ccc(Cn2c(CNC(=O)Cc3cccc([N+](=O)[O-])c3)nc3cccnc32)cc1 the results were LMNA splice mod -1.3%[46 µM].
`COc1ccc(/C=C/C(=O)c2ccc(OC)cc2OC)c(OC)c1` gave ALDH1A1 block 1.5%.
CCC(=O)Nc1cccc(NC(=O)CSc2nnnn2Cc2ccccc2)c1 was read as HPGD inh -13.2%, LMNA splice mod 0.7%, PNC assembly inh 6.6, ALDH1A1 block 20µM* and 12-hLO inh -1.8%.
For CCc1ccc(NC(=O)CCNS(=O)(=O)c2cccc3nonc23)cc1 the results were HPGD inh -0.1%, LMNA splice mod -7.4%, PNC assembly inh 59.0, ALDH1A1 block 22.4µM* and 12-hLO inh -5.2%.
CCN(CC)S(=O)(=O)c1ccc(/C=C/C(=O)Nc2ccc(F)cc2F)cc1 was read as LMNA splice mod inconclusive, PNC assembly inh -19.4, ALDH1A1 block 20µM* and 12-hLO inh -1.5%.
For O=C(CSc1ccc([N+](=O)[O-])cc1)Nc1cccc(S(=O)(=O)Nc2ccccc2F)c1 the results were LMNA splice mod 0.9%[46 µM] and ALDH1A1 block 5.01µM*.
For Fc1ccc(NC(=S)Nc2ccccc2Cl)cc1 the results were LMNA splice mod -2.2%[46 µM] and ALDH1A1 block -2.3%.
`CCOC(=O)C(C(C)=O)c1c(Br)c(O)c(O)c2c(C(=O)c3ccc(C)cc3)coc12` (centres undefined) gave HPGD inh 7.94µM*, LMNA splice mod inconclusive, PNC assembly inh 43.2, ALDH1A1 block -3.4% and 12-hLO inh -25.5%.
For O=S(=O)(NCCOCCNS(=O)(=O)c1ccccc1)c1ccccc1 the results were HPGD inh -2.5%, LMNA splice mod -7.0%, PNC assembly inh -18.8, ALDH1A1 block 25.1µM* and 12-hLO inh -2.6%.
For COCCn1c(C)cc(O)c(C(c2ccc(Cl)cc2)N2CCCCC2)c1=O (centres undefined) the results were LMNA splice mod 0.9%[46 µM].
For COc1ccc(-c2csc(NC3=NCCCCC3)n2)cc1 the results were HPGD inh -27.5%, LMNA splice mod inconclusive, PNC assembly inh 28.1, ALDH1A1 block -15.6% and 12-hLO inh -6.1%.
CCn1cc(C(=O)OC)c(=O)c2ccc(C)nc21 was read as LMNA splice mod 19.0%[46 µM] and ALDH1A1 block -0.1%.
CCCCc1ccc(NC(=O)COCC)cc1 was read as HPGD inh 10µM*, LMNA splice mod 6.4%, PNC assembly inh -24.5, ALDH1A1 block 14.1µM* and 12-hLO inh 3.5%.
Screening CCOc1cc(/C=C2/SC(=S)NC2=O)ccc1OC(=O)c1ccco1 returned LMNA splice mod -13.6%[46 µM] and ALDH1A1 block 8.91µM*.
`CCOc1cc(CNc2ncc(-c3ccc(OC)cc3)n2C)ccc1O` gave HPGD inh -6.6%, LMNA splice mod 5.5%, PNC assembly inh 50.4, ALDH1A1 block 14.1µM* and 12-hLO inh -7.1%.
Screening O=C(CCNc1cccc(C(F)(F)F)c1)c1ccco1 returned HPGD inh -8.6%, LMNA splice mod -6.3%, PNC assembly inh 15.7, ALDH1A1 block 2.51µM* and 12-hLO inh 5.3%.
`COc1cc(NC(=O)c2sc3nc4n(c(=O)c3c2C)CCCCC4)cc(OC)c1OC` gave LMNA splice mod 21.6%[46 µM].
Screening COC(=O)c1cn(C)c2ccc(S(=O)(=O)N3CCOCC3)cc2c1=O returned ALDH1A1 block 15.1%.
Screening Cc1ccc(C)c(N(CC(=O)NCCSCc2ccco2)S(C)(=O)=O)c1 returned HPGD inh -13.8%, LMNA splice mod 8.4%, PNC assembly inh 41.2, ALDH1A1 block 3.55µM* and 12-hLO inh -16.5%.
O=S(=O)(NCCNC/C=C/c1ccc(Br)cc1)c1cccc2cnccc12 was read as HPGD inh -24.7%, LMNA splice mod inconclusive and ALDH1A1 block 22.4µM*!.
For COc1ccc(OC)c(NC(=O)c2oc3c(c2C)-c2nn(Cc4ccc(Cl)cc4)cc2CC3)c1 the results were LMNA splice mod 1.7%[46 µM].
`O=C(CCNc1cc(Cl)cc(Cl)c1)c1ccco1` gave HPGD inh -15.8%, LMNA splice mod 8.6%, PNC assembly inh -3.3, ALDH1A1 block 7.94µM* and 12-hLO inh -5.3%.
Cc1cccc(-c2noc(CN(C(=O)c3c(-c4ccccc4Cl)noc3C)C(C)C)n2)c1 was read as HPGD inh -12.4%, LMNA splice mod 3.2%, PNC assembly inh 54.2, ALDH1A1 block 8.3% and 12-hLO inh -2.3%.
`COc1cc(C)ccc1OCCCCN1CC(C)OC(C)C1` (centres undefined) gave HPGD inh 0.1%, LMNA splice mod 14.3%, PNC assembly inh 34.9, ALDH1A1 block -5.1% and 12-hLO inh -0.4%.
COCCn1c(=O)c(-c2ccccc2)nc2cnc(N3CCNCC3)nc21 was read as HPGD inh inconclusive, ALDH1A1 block inconclusive and 12-hLO inh -1.9%.
For COc1ccc(C(CC(=O)NCc2ccco2)c2ccc(F)cc2)cc1 (centres undefined) the results were HPGD inh 15.8µM*, LMNA splice mod 2.9%, PNC assembly inh -18.6, ALDH1A1 block 1.2% and 12-hLO inh -4.3%.
Screening O=C(N/N=C/c1coc2ccccc2c1=O)c1ccccc1 returned LMNA splice mod inconclusive and ALDH1A1 block 3.98µM*.
`O=[N+]([O-])c1ccc(CN2CCN(c3ccc4ccccc4n3)CC2)cc1` gave LMNA splice mod 3.7%[46 µM] and ALDH1A1 block 0.2%.
`CCN(CC)c1ccc(/C=C(\C#N)c2ccccn2)cc1` gave HPGD inh -16.2%, LMNA splice mod inconclusive, PNC assembly inh inconclusive, ALDH1A1 block inconclusive and 12-hLO inh -1.9%.
